This is an account of results in the supplement of paper PMC11417369.

The full ranking holds about 25,000 sequences; the median of “ln(normalized median fluorescence intensity)” is about 6.7, and the highest 2% start at about 10. Shown is part of a subset that was picked to be rich in the highest values.

The assay has as its system PfHDP1 homeodomain (GST-tagged). Put plainly: gcPBM binding intensity (ln(normalized median fluorescence intensity)); higher = stronger DNA binding. Summed up:
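Alexa488 anti-GST antibody, scanned at 488 nm, detected GST-tagged P. falciparum DNA-binding domains that had been expressed in E. coli and incubated for 1 h on an Agilent 4 × 180k array. The array carried primer-extended double-stranded 36-bp intergenic genomic probes and negative controls. Binding intensity is the highest Masliner-normalised natural-log median intensity across replicate spots of either orientation of each probe.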
Turning to “TTAATTATATTATGCACACACAATTGGAAAAAAAAT [CACACA_site1958]”, the “gcPBM binding intensity (ln)” value stood at 10.2. For the sequence “ATTGCTTTTCTTTTTGCACACTTATGCATATATATA [CACACA_site2584]”, the “gcPBM binding intensity (ln)” value was 10.4. As for “ATTAAATGCACATATACACACACCCAATTTTAAGTT [CACACA_site3049]”, the “gcPBM binding intensity (ln)” value amounted to 11.3. “TATGTGTATAATAAAAGTACATATATTATTATATAA [XGTACX_site8556]”: the “gcPBM binding intensity (ln)” value came out at 6.35. Next, “TATATCTTATTTAACACACACAAAGAAAATAGAAAA [CACACA_site3732]”: 6.81; “AAATTCCACCAACACACACACATATAAATAAATAAA [CACACA_site1233]”: 6.84. For “ATTTATATAAAGAATGTACACACAGAAATGCACCCA [CACACA_site8715]”, the “gcPBM binding intensity (ln)” value came out at 10.7. In the case of “TACAATAAGGATAAGTGTACATATGTGCATACATAT [XGTACX_site7188]”, the “gcPBM binding intensity (ln)” value worked out at 10.6.

Consider “GATCCTGGTTCTTGTGGTACTTGTTCATTTGTTATA [XGTACX_site7164]”, for which the “gcPBM binding intensity (ln)” value was 6.69. Take “CTTTTTTTTTTATGCACACACAATTATACATTCCTT [CACACA_site3877]”: the “gcPBM binding intensity (ln)” value is 10.6. To “AATGTATATTATTGCACACATATATAAAATTATGCT [CACACA_site1096]” belongs 10.5; to “AAAAATAGAGCAGCTCTCATATTTTTATGTGCAATA [CACACA_negctrl_site837]”, 10.6.

As for “ATATATAATTTTTGTTGTACATTATAAAAATAATTA [XGTACX_site2738]”, the “gcPBM binding intensity (ln)” value is 6.3. To “TTCTTTTTTCGACACACACACACAAGAAGATATATA [CACACA_site7456]” belongs 7.11; to “AGTATATATTATATATATATATATATATTATATATG [TGCATGCA_negctrl_site99]”, 6.59; to “AATTTTATTCATTGAGCACACAAAATAAATTATCAA [CACACA_site9079]”, 6.73. To “TTTTTTTATATAGACACAAAAGAAAATTACATATAC [CACACA_negctrl_site235]” belongs 6.49. To “AAAGAAAGAAAGAAAAGTACTTAAACTTTTAAAAAT [XGTACX_site8531]” belongs 6.03; to AATAAATACTAAATGGTGCAAAATTTTTTAACACTG, 10. As for “ATATTATGTGATTGTGCACACTGGAGATTTTTTTTA [CACACA_site1453]”, the “gcPBM binding intensity (ln)” value was determined as 11.2. Next, “TGTCCAATTTATTGTGCACACCTCAAAAGTGGGTAA [CACACA_site3826]”: 11.1; “GGACAAGTTAAACGCACACAAATATATACCCCCATA [CACACA_site4996]”: 7.91; “TTTATTTATATTTATACACACAAACATAATACTACT [CACACA_site7039]”: 6.82. To “AAAATTAAAAATAACACACACATATATATATTTATA [CACACA_site2776]” belongs 6.54; to “TTCAAGATTTATTATACACACATATTAATATATATA [CACACA_site573]”, 6.83. Next, “TTCTGTATATAGTGTGCACACAATTAAAAAAAAAAA [CACACA_site8400]”: 10.8; “CTTTTTTTAATATGCACACATATATTTTATATATTA [CACACA_site2077]”: 10.3. As for “ATGGTGCAACATTATGCACACCGTTAAATAACTAAT [CACACA_site9280]”, the “gcPBM binding intensity (ln)” value amounted to 11.7. To “ATTTATAAAATTAATGCACACATCAGCATTTATAAA [CACACA_site1025]” belongs 10.6; to “TTTTCTATAAGATTTGCACACAACTTATTCTATTAA [CACACA_site3752]”, 10.6; to “TTCATATAAATACATGCACACAAAAATATCAATACA [CACACA_site8753]”, 8.91. Next, “ATTTTATTTTTTAATAGTACTCATTTTTTATGTGAA [XGTACX_site5494]”: 6.48; TTTTTTTGTTAAAAGGTGCTAATATATATAAGTGCT: 6.62. “TATATATGTATATGTGTGCACCTTATTTCTTTTATT [GTGCAC_site9513]”: the “gcPBM binding intensity (ln)” value was found to be 9.55.

On to “CTATTTTATATGTGCACACATATACTCAGACAAATA [CACACA_site4761]”, for which the “gcPBM binding intensity (ln)” value worked out at 10.6. Regarding “CATATAAAAATGTGCACACACACACCCATATATATT [CACACA_site1526]”, the “gcPBM binding intensity (ln)” value is 10.5.

For “ATTGAATTCCAACTGGTGCACCAGTAAGATTGAAAA [GTGCAC_site9895]”, the “gcPBM binding intensity (ln)” value worked out at 10.1.

For the sequence “GTACTCTTCTCCAGACTGCACTATACGACTCGTACA [GTGCAC_site9770]”, the “gcPBM binding intensity (ln)” value turned out to be 7.35. “CTTATGTGCATACCTACACACTTACATATATATATA [CACACA_site8973]”: the “gcPBM binding intensity (ln)” value turned out to be 9.47.

With “AGACACGTATACGATGCACACGTATGCTTTATATAT [CACACA_site9363]”, the “gcPBM binding intensity (ln)” value was 8.32. To “AAATAAAATTATAATACATGCATACATACATATATA [TGCATGCA_site69]” belongs 6.3; to “TATATATATATATTCACACATAAAAATAAAATAAAA [CACACA_site4774]”, 8.8.

In the case of “AAGTTTTCTTAAAATTGTACTTTTCAAAAATAATCT [XGTACX_site277]”, the “gcPBM binding intensity (ln)” value is 5.83. Consider “TTTATAAAATTTATTGCACACAATTATTTTATAATT [CACACA_site2489]”, for which the “gcPBM binding intensity (ln)” value worked out at 9.98. To “TTCAAAAAAGGAAAGTTGCACTTGATACGCTTATTA [GTGCAC_site9411]” belongs 7.38.
